# The list is not random: actives were taken first. Their share in the collection is about 9%.
# G9a block = G9a (human) methyltransferase inhibition; G9a H3K9 monomethylation, AlphaScreen, 2 h; Potency, µM (highest dose often 102 µM), for inactives: at the top dose activity, negative = inhibition, hits mostly inhibitors; 350,000 compounds, 8.8% hits; Q96KQ7; also: % is scaled to controls: 0 for no effect and ±100 for the full control effect; nearly all actives have a fitted effect of over 75% in size
# Target sequence (Q96KQ7 913-1193 limits assumed): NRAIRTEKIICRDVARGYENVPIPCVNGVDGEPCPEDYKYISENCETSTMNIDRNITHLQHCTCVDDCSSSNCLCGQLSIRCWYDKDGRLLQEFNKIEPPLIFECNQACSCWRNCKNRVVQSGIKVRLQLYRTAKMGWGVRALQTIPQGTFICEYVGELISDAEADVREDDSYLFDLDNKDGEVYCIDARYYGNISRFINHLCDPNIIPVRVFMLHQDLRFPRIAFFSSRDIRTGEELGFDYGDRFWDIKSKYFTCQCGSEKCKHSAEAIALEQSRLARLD
#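 Compounds were preincubated with 20 nM G9a for 15 min, after which biotinylated H3K9 peptide (500 nM) and SAM (20 uM) started a 2 h room-temperature reaction. Monomethylated product was quantified by antibody-based AlphaScreen chemiluminescence.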
# JMJD2A Tudor inh = JMJD2A Tudor domain (human) inhibition; O75164; AlphaScreen JMJD2A-Tudor / H3K4me3 peptide binding; Potency, µM (series often up to 114 µM), for inactives: at the top dose activity change, negative = inhibition, most hits filed as inhibitors; 390,000 compounds, 4.4% hits; AID 504339; also: % is scaled to controls: 0 for no effect and ±100 for the full control effect; nearly all actives have a fitted effect of over 50% in size
# HP1b chromo inh = inhibitors of HP1-beta chromodomain binding to methylated histone tails; AID 540317; P83916; 390,000 compounds, 0.56% hits; Potency, µM (highest dose often 114 µM), without a hit: at the top dose activity change, negative = inhibition, most hits filed as inhibitors; AlphaScreen HP1-beta / biotin-H3K9me3 peptide binding; also: nearly all actives have a fitted effect of over 70% in size
# Target sequence (P83916 whole entry, looked up): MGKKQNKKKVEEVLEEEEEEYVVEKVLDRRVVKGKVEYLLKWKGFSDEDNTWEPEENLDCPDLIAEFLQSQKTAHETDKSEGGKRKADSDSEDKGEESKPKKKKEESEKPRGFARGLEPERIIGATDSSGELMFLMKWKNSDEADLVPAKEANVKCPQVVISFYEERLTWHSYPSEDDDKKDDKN
#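 Compound inhibition of the preformed complex between 50 nM HP1-beta and 50 nM biotinylated H3K9me3 peptide was read by AlphaScreen. Buffer was PBS pH 7.4 with 0.01% Tween-20. Incubations ran 30 min at room temperature, with 10 ug/mL donor/acceptor beads.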
# BAZ2B block = blocks human BAZ2B; Q9UIF8; AlphaScreen BAZ2B-H3K14Ac peptide displacement; Potency, µM (titrated, usually from 114 µM), inactives show top-dose activity change, negative = inhibition, hits mostly inhibitors; 360,000 compounds, 4.4% hits; AID 504333; also: % is scaled to controls: 0 for no effect and ±100 for the full control effect; nearly all actives have a fitted effect of over 60% in size
#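 Protein-peptide AlphaScreen: BAZ2B 50 nM, b-H3K14Ac 50 nM, 1x PBS pH 7.4 + 0.01% Tween-20. Preincubation 30 min RT; cpd 30 min RT (top 110 uM); beads 20 min RT, light-protected.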
# ALOX12 inh = ALOX12 (human) lipoxygenase inhibition. P18054. purified 12hLO, xylenol orange hydroperoxide absorbance. Potency, µM (highest dose often 108 µM), for inactives: at the top dose activity change, negative = inhibition, most hits filed as inhibitors. 580,000 compounds, 1.1% hits; also: % is scaled to controls: 0 for no effect and ±100 for the full control effect
#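 Purified human 12hLO at 150 nM in 25 mM Hepes, 0.01% Triton X-100, pH 7.0, preincubated 15 min at room temperature with compound. Reaction started with 40 uM arachidonic acid, 30 min at room temperature. Hydroperoxide measured by Fe-xylenol orange, 573/405 nm absorbance ratio.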
# PLK1 PBD block = PLK1 (human) polo-box domain binding inhibition; Potency, µM, for inactives: max response, negative = inhibition, most hits filed as inhibitors; Plk1 PBD binding of FITC phosphopeptide, fluorescence polarization; 360,000 compounds, 2.8% hits; P53350; also: series mostly up to about 57 µM; % is scaled to controls: 0 for no effect and ±100 for the full control effect; nearly all actives have a fitted effect of over 65% in size
# An asterisk follows results filed as active; ? = inconclusive; · = no result given; [ ] = remark or other dose. Calls follow the shape of the dose curve; as a rule, active = well fitted curve in the direction sought with a large enough effect; inconclusive = small, poorly fitted or top-dose-only effect, or another doubt; inactive = no such curve, though single readings can be large; an effect the other way counts as inactive or inconclusive. Potency is read from the fitted curve at half-maximal effect.
SMILES,G9a block,JMJD2A Tudor inh,HP1b chromo inh,BAZ2B block,ALOX12 inh,PLK1 PBD block
N#Cc1cccc(CN2CCc3c(n(Cc4cccnc4)n(CCc4ccccc4)c3=O)C2)c1,·,·,·,·,19%,·
CCOc1ccc(NC(=O)COC(=O)c2ccc3c(c2)OCO3)cc1,6%[59 µM],-18%,17%,-1%,-5%,-9%
O=[N+]([O-])c1ccccc1Nc1nc(-c2cccnc2)cs1,?,35µM*,?,14µM*,-9%,-6%
COc1ccc(-c2csc(NCc3ccco3)n2)cc1C,?,?,?,45µM*,·,-2%
O=C(O)c1cc(-c2ccc(/C=N/NC(=S)Nc3ccccc3)o2)ccc1Cl,-12%[59 µM],-30%,-7%,?,28µM*,?
CC(C)C(c1nnnn1Cc1cccs1)N1CCN(C2CCCC2)CC1 (stereo not drawn),-2%[2.33 µM],4%[11.4 µM],48%,8%,-21%,-3%
Cc1cccc(C)c1-n1c(C)cc(/C=N\Nc2ccc([N+](=O)[O-])cn2)c1C,?,28µM*,-23%,-13%,0%,6%
CCN(CC(=O)Nc1ccccc1OC)C(=O)c1ccc2[nH]c3c(c2c1)CC(C)CC3 (stereo not drawn),-12%[12.7 µM],?,-24%,?,1%,-11%
COc1cccc(/C=C(\CC(=O)O)c2nc3ccccc3s2)c1,-8%,-4%,34%,·,-17%,-21%
Cc1nn(C)cc1-c1n[nH]c(=S)n1-c1ccc(Cl)cc1,5.6µM*,3.2µM*,-14%,-9%,?,-11%
CCN(CC)c1ccc(/C=N/N2CCN(c3ccccn3)CC2)cc1,56µM*,-14%,-3%,-6%,77%,-2%
Cc1ccc(NC(=O)CCNc2cnc3cnccn23)cc1F,·,·,·,·,50µM*,·
COc1ccc(CN2CCN(C(=O)c3cccs3)CC2)cc1,10µM*,1.3µM*,?,56µM*,?,-3%
COc1ccc(Cc2nnc(N/N=C/c3ccc(O)cc3O)[nH]c2=O)cc1OC,15%[59 µM],14µM*,31%,5µM*,-14%,-4%
CCOc1ccc(C2N(c3ccc(Cl)cc3)C(=O)C3CCCN32)cc1OC (stereo not drawn),-47%,-20%,19%,-4%,453%,-14%
C/C=C/c1ccc(OCC(O)CN2CCCCC2CC)c(OC)c1 (stereo not drawn),22µM*,3.5µM*,?,56µM*,-24%,-8%
CC(C)C(c1nnnn1C(C)(C)C)N1CCOCC1 (stereo not drawn),40µM*,40µM*,16%,2%,9%,-8%
Cc1ccc2nc(SCC(=O)NCc3ccc(F)cc3)[nH]c2c1,-41%,4%,70%,-3%,11%,-13%
O=C(Nc1ccc(-c2ccco2)cc1)C1CCCN(Cc2ccc(CO)o2)C1 (stereo not drawn),·,?,-13%,?,0%,-9%
Cc1ccc(Nc2ccc(C)cc2)cc1,·,·,·,·,8%,·
Nc1cc(=O)n(Cc2ccco2)c(=S)[nH]1,·,·,·,·,?,1%
C/C(=N\Nc1ccc(S(=O)(=O)Nc2ccc(Cl)cc2)cc1[N+](=O)[O-])c1ccc(N2CCOCC2)cc1,8.9µM*,5µM*,?,7.9µM*,-11%,-8%
CCC1=NN(C(=O)c2ccc(C)cc2)C(O)(c2ccc(Br)cc2)C1 (stereo not drawn),23%[59 µM],-32%,14%,?,-17%,-11%
CCOc1cc(-c2nc(-c3ccccc3)c(-c3cc([N+](=O)[O-])ccc3C)[nH]2)ccc1O,14µM*,?,-30%,?,?,-4%
O=c1[nH]c2c(s1)C(c1ccco1)C1C3CCC(C3)C1S2 (stereo not drawn),7.9µM*,?,-13%,50µM*,170%,?
SMILES,G9a block,JMJD2A Tudor inh,HP1b chromo inh,BAZ2B block,ALOX12 inh,PLK1 PBD block
Cn1nc2c(c1C(=O)O)CCCC2,?,?,13%,-36%,-2%,-7%
N#Cc1ccc(CN2CCC3(CC2)COc2ccccc2C(=O)N3)cc1,·,·,·,·,25%,·
COc1ccc(OC)c(C(c2c(C)[nH][nH]c2=O)c2c(C)[nH][nH]c2=O)c1,-5%[2.33 µM],-2%,32%,-1%,-29%,?
CCOC(=O)C1CCN(C(=O)CCC(=O)NNc2nc3ccccc3c3nc(C)nn23)CC1,45µM*,-1%,44%,-10%,1%,4%
Cc1ccc(-c2ccc(/C=N/N=C3/NC(=O)C(CC(=O)O)S3)o2)c([N+](=O)[O-])c1 (stereo not drawn),13%[2.33 µM],-35%,1%,?,-15%,-16%
Cc1cc(OCC(=O)N2CCOCC2)ccc1NC(=O)C1CCCCC1,-2%,1%,37%,1%,-6%,-4%
CC(=O)Nc1ccc(S(=O)(=O)Nc2ccc(N3CCOCC3)cc2)cc1,-44%[12.7 µM],-3%,21%,-8%,-6%,1%
CC(=O)c1cccc(NC(=O)c2ccc(C#N)cc2F)c1,·,·,·,·,2%,·
CCN1CCc2c(sc(NC(=O)c3ccc(S(=O)(=O)N4CCOCC4)cc3)c2C(N)=O)C1,56µM*,-17%,26%,-4%,-1%,-2%
O=C(CCc1ccc(S(=O)(=O)NC2CCCCC2)cc1)Nc1ccccc1,9%[2.33 µM],-13%[11.4 µM],-7%,3%,7%,27µM*
N=C1S/C(=C\c2ccc(-c3cccc(Cl)c3)o2)C(=O)N1c1nccs1,3.5µM*,?,-15%,-31%,-24%,?
CN1CCc2c(sc(NC(=O)CS(=O)(=O)c3ccc(F)cc3)c2C(N)=O)C1,50µM*,-5%,24%,0%,-22%,-7%
Nc1cccc(-c2nc3ccc(C(=O)c4ccccc4)cc3[nH]2)c1,·,?,-11%,50µM*,?,-8%
O=C(Nc1ccc(Cl)cc1)OCCN1CCOCC1,·,-12%,16%[57 µM],·,-2%,-2%
COc1cc(O)c2c(=O)cc(-c3ccccc3)oc2c1,14%[59 µM],-26%,10%,-16%,-27%,-12%
CC(=O)C1=C(C)N(CC2CC2)C(=O)N[C@H]1c1ccc(Br)cc1,-31%,-8%,34%,-4%,4%,-1%
COC(=O)c1c(NC(=O)Cc2coc3cc(C)ccc23)sc2c1CCC2,?,-15%,-6%,-13%,-4%,·
C#CCOCCOCCOCCNc1nc(N2CCN(C(=O)CCCCCCCCCCNC(=O)[C@H](CCCCN)n3cc(C[C@@H](C)CC)nn3)CC2)nc(N2CCN(C(=O)CCCCCCCCCCNC(=O)[C@H](CCCN=C(N)N)n3cc(C[C@@H](C)CC)nn3)CC2)n1,-38%[2.33 µM],35µM*,50µM*,50µM*,·,9%
CN(C)CCN(Cc1ccco1)C(=O)c1cc2c(Cl)nc3ccccc3c2s1,?,?,-10%,-33%,-25%,-7%
CC1=C(C(=O)OCC2CCCO2)C(c2ccc(C)o2)C2=C(CC(c3ccc(N(C)C)cc3)CC2=O)N1 (stereo not drawn),11µM*,·,·,40µM*,·,·
COC(=O)c1ccc(/C=N/N2CCN(Cc3ccccc3Cl)CC2)cc1,1%,8.9µM*,-18%,-27%,?,3%

# Compound activity from PubChem.
